Results taken from PubChem BioAssay (NCI).
This is part of a sample that, as a whole, favours compounds with a hit. Of some 83,000 tested, about 20% had one in any assay.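 Values shown are percent growth following 48 h exposure of cells in 96-well plates to a single concentration of compound; below 10 was considered active.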 A number with no mark means an inactive call. Active and inactive are the calls of the source.

test system: MDA-MB-468 breast; assay: NCI-60 one-dose screen, 48 h (100 = growth as untreated, 0 = no growth, -100 = all killed); settings: 10 µM unless noted

Row | SMILES | growth
1 | CCN(CC)CCCCNc1c2ccc(Cl)cc2nc2ccc(OC)cc12 | -42.7% (active)
2 | O=C1c2c(c3c4ccccc4[nH]c3c3ccc4ccccc4c23)C(=O)N1CCN1CCCCC1 | -0.798% (active)
3 | COc1cccc(-c2nc3sccn3c2-c2ccnc(NCCCNS(=O)(=O)c3ccccc3)c2)c1 | 1.62% (active)
4 | COc1ccc(-c2nn(-c3ccc(NC(=O)Nc4ccc(Cl)c(Cl)c4)cc3)cc2-c2ccncc2)cc1Cl | -33.2% (active)
5 | CN(C)CCC1(c2ccccc2)CCN(C)C1=O (centres undefined) | 94.7%
6 | c1ccc2c(c1)Sc1ccccc1S2 | 93.7%
7 | NC1(N2SC(S)=C3CCCC=C32)CCCCC1 | 99.9%
8 | CCOC(=O)NC(Cc1ccccc1)c1ccccc1 (centres undefined) | 106%
9 | COc1ccc2cc(-c3nc(C)c(C(C)=O)c(-c4ccc(C)cc4)n3)ccc2c1 | 74.4%
10 | O=C1c2cccc(NCCN=Cc3cc([N+](=O)[O-])ccc3O)c2C(=O)c2c(NCCN=Cc3cc([N+](=O)[O-])ccc3O)cccc21 | 43.4%
11 | O=C(CCCCCCN1CC(=O)N2[C@@H](C3CCCCC3)c3[nH]c4ccccc4c3C[C@H]2C1=O)NO | 64.3%
12 | COc1ccccc1CNC(=O)C1c2ccccc2C(=O)N(CC(C)C)C1c1cccs1 (centres undefined) | 65.7%
13 | O=P(O)(O)OCC1OC(n2cnc3c(NCc4ccco4)ncnc32)C(O)C1O (centres undefined) | -67% (active)
14 | COc1cc2cc(Oc3ccc(NC(=O)Nc4ccc(Cl)c(C(F)(F)F)c4)cc3)c(C)nc2cc1OC | -42.7% (active)
15 | Clc1ccc(Nc2nnc(CNc3ccccc3)c3ccccc23)cc1 | -16.4% (active)
16 | COc1ccc(/C=C/C(=O)c2cc(S(N)(=O)=O)c(OC)cc2OC)cc1 | -6.04% (active)
17 | N#Cc1nc(-c2ccccc2)oc1S(=O)(=O)N1CCN(CCc2ccccn2)CC1 | 25.7%
18 | Clc1ccc2[nH]cc(-c3nn4cc(-c5ccncc5)nc4s3)c2c1 | 42.4%
19 | O=[N+]([O-])c1ccc2c(N=Nc3ccc4ccccc4c3O)c(O)cc(S(=O)(=O)O)c2c1 | 106%
20 | O=C(CSc1nc2sc3c(c2c(=O)n1-c1ccccc1)CCCCC3)N/N=C/c1ccc(F)cc1 | -3.84% (active)
21 | COc1ccc(-c2csc(N/N=C/c3c(-c4ccc(S(C)(=O)=O)cc4)nc4ccccn34)n2)cc1 | 106%
22 | O=C(CCCCCCN1CC(=O)N2[C@@H](c3cccs3)c3[nH]c4ccccc4c3C[C@H]2C1=O)NO | 41.6%
23 | COC(=O)c1ccc(NC(=O)c2ccc(-c3cccc([N+](=O)[O-])c3)o2)cc1 | 96.5%
24 | COC(=O)[C@H](Cc1cn(C)cn1)NC(=O)[C@H](Cc1ccccc1)NC(=O)Nc1cc(C(F)(F)F)cc(C(F)(F)F)c1 | -69.6% [100 µM] (active)
